From ChEMBL document CHEMBL3988442, “University of Dundee, Small-Polar-MMV Screening Library” (2021)

Assays:
[1] = biological target: T1, Aspartate--tRNA(Asp/Asn) ligase (Mycobacterium tuberculosis (strain ATCC 25618 / H37Rv)) (UniProt P9WFW3); assay: Assay for Asp RNA synthetase-1 from Mycobacterium tuberculosis; assay type: functional; parameters: scale not given: direction of the effect not stated beside the values; settings: 30 µM; also: in the data most compounds retested in dose-response had high values
T1 sequence (whole entry): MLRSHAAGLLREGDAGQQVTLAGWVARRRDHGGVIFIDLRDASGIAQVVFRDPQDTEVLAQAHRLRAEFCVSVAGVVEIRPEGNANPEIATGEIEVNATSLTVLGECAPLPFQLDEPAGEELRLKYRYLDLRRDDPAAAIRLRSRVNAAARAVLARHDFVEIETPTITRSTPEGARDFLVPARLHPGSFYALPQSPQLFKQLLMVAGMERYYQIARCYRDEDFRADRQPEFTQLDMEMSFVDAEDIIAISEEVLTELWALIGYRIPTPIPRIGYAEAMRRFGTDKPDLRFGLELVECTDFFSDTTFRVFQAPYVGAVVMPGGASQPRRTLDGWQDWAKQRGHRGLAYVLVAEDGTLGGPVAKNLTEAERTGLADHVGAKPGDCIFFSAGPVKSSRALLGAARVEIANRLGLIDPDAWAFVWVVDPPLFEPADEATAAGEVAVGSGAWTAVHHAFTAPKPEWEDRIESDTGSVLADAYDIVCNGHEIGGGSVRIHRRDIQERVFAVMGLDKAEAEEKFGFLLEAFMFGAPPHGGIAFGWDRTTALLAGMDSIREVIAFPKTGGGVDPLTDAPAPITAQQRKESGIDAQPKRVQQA

[2] = biological target: Shiga toxin 2 (Escherichia coli O157:H7) (UniProt P09385+P09386); assay: E. coli 0.157:H7 Shiga Toxin SOP - stx2 screening assay; assay type: functional; parameters: scale not given: direction of the effect not stated beside the values; settings: 30 µM

SMILES	Percent Effect [1] [%]	Percent Effect [2] [%]
Cc1ccc2c(c1)CCC21CCN(C(=O)CO)CC1	5.32	-38.4
Cc1ccc(C(O)CNCc2c(C(C)C)nn(C)c2N(C)C)cc1 (centres undefined)	-5.77	10.4
CN(CCCNc1cc(N2CCCC2CO)ncn1)S(C)(=O)=O (centres undefined)	7.01	-30
CCOc1ccccc1CSc1nnc(CC2CCS(=O)(=O)C2)n1C (centres undefined)	4.33	4.92
COc1ccc(CC(=O)N2CCCCC2Cn2cccn2)cc1OC (centres undefined)	-2.34	-6.84
Cc1nc(N2CCN(C(=O)C(C)(C)C)CC2)cc(-n2cnc(C)c2C)n1	0.832	-43.6
COCC(=O)N1CCC(c2cc(C(F)(F)F)n3ccnc3n2)CC1	-2.99	-10.9
COc1cccc(CN(C)Cc2ccc(C#N)cc2)c1OC	-1.31	9.74
O=C(c1cccc2c1OCO2)N1CCCC(n2cccn2)C1 (centres undefined)	-0.706	17.8
Cc1c(CN2CCCC(c3[nH]ncc3S(C)(=O)=O)C2)cnn1C (centres undefined)	-0.927	-23.4
CN(C)CC1CN(Cc2coc(-c3cccs3)n2)CCO1 (centres undefined)	2.66	-25.6
CCn1c(CN2CCC(O)(C(=O)OC)CC2)nc2c(F)cccc21	-3.57	-24.9
CCN1CCC(NC(=O)CN2CCc3c(nc(C4CC4)n3C)C2)CC1	-3.88	7.04
CC(C)NC(=O)N1CCC2(CC(=O)N(c3cccc(C#N)c3)C2)C1 (centres undefined)	5.75	8.35
CC(=O)N1CCCC1c1cccc(Cc2ccc(F)cc2)n1 (centres undefined)	-5.96	5.81
CCc1nc(CC(=O)N2CCn3c(nnc3C(F)(F)F)C2)cs1	1.3	17.9
CCN(CCn1cccn1)Cc1nc(-c2cccs2)oc1C	-0.251	7.38
COc1cc(CNCCc2cnn(C)c2)cc2c1OCCO2	-1.03	10.4
CCc1ccsc1C(=O)N1CCN(C(=O)CC(F)(F)F)CC1	-0.116	-16.6
COCCNc1ccc(CNC(=O)Nc2cn[nH]c2)cc1	-0.4	-2.17
CCCc1noc(CN(C)C(=O)C2COc3ccccc3C2)n1 (centres undefined)	1.75	-22.5
CN1CC[C@H](c2ccccc2)[C@@H]2[C@H]1CCCCN2C(=O)c1cnccn1	-3.68	3.52
Cc1cnc(N2CCC3(CCCN(c4ccc(C)nn4)C3)C2)nc1 (centres undefined)	-0.547	-25.4
OC(CN(Cc1ccccc1)Cc1ccncc1)c1cccs1 (centres undefined)	-1.23	4.51

SMILES	Percent Effect [1] [%]	Percent Effect [2] [%]
Cc1cc(C(=O)N2C[C@@H]3COC[C@]3(c3nnc(C4CC4)o3)C2)on1	2.94	-27.3
COCCN1CCC2(CCCN(C(=O)c3cnoc3C)C2)C1=O (centres undefined)	0.137	-23
O=C(Cc1ccc(-n2cccn2)cc1)N1CCCC(n2cccn2)C1 (centres undefined)	-2.94	-22.3
Cc1ccc(N2CC3(COCCN(Cc4cccnc4)C3)OCC2=O)s1 (centres undefined)	10.1	-4.57
CC(=O)NCCNC(=O)c1cnc(-c2ccccc2)nc1	4.64	-11.3
Cc1nc(C2CCN(C(=O)c3ccc(=O)n(C)c3)CC2)c2sccn12	3.56	-17.4
O=C(NCCN1CCc2ccccc2C1)c1scnc1Cl	1.6	-3.31
CCc1nc2n(n1)CC(NCc1noc(-c3ccccc3)n1)CC2 (centres undefined)	-2.95	-17.9
Cc1ccc(-c2cc(N)c(=O)n(CC(=O)NC3CCCCC3)n2)s1	1.95	13.1
CC1CN=C(N2CCN(C(=O)Nc3nc(-c4ccccc4)ns3)CC2)S1 (centres undefined)	3.62	-38.1
Cc1cnn(CCC(=O)N2CCC(Nc3cccnn3)CC2)c1	1.38	16.1
CN(C)c1ncccc1CNS(=O)(=O)c1ccccc1F	4.63	-24.7
Cc1ccccc1CS(=O)(=O)CC(=O)NCc1ccccc1F	7.37	10.5
c1cnn(CCNCc2nnc(C3CC3)o2)c1	-0.343	-28.3
Cc1noc(C(C)N2CCN(CCC(=O)N3CCCCC3)CC2)n1 (centres undefined)	-2.64	7.71
COc1cccc(C2CC(=O)Nc3nc(N4CCOCC4)sc32)c1OC (centres undefined)	63.4	-3.76
CCn1cnnc1CNC(=O)N1CCCN(C(C)=O)CC1	-0.98	25.6
CNC(=O)CCCNCc1c(C)nn(C)c1N(C)C	2.12	-15.3
O=C(NCc1cc[nH]n1)NC1CCCN(c2ncccn2)C1 (centres undefined)	-4.43	-3.98
CCS(=O)(=O)N1CCC2(CC1)CC(Oc1ccccn1)CO2 (centres undefined)	-0.51	0.988
O=C(NCC1CCN(Cc2ccsc2)CC1)NC1CC1	4.04	-10.9
Cc1cccc(COC[C@H]2CC[C@H]3[C@H](CCN3C(=O)CC3CC3)O2)n1	-1.43	1.2
Cc1nc(CCNC(=O)N2CCC(Cc3cnn(C)c3)C2)cs1 (centres undefined)	-5.21	-13.9
